# Test results: PubChem BioAssay (NCI)
# This is part of a sample that, as a whole, favours compounds with a hit. Of some 83,000 tested, about 20% had one in any assay.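 Growth was measured after 48 h exposure to one concentration of compound in 96-well plates. Values under 10 count as active.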 A number with no mark means an inactive call. Calls of active or inactive are those of the source.
# Test system: HL-60(TB) leukemia
# Experiment: NCI-60 one-dose screen, 48 h (100 = growth as untreated, 0 = no growth, -100 = all killed)
# Details: 10 µM unless noted
row,SMILES,growth
1,CC(C)c1ccc(C(=O)Nc2sc3c(CN(C)C)c(O)ccc3c2C(N)=O)cc1,24.2%
2,O=S(=O)(c1ccccc1)n1ccc(-c2ccc3c(c2)CCO3)n1,109%
3,COc1ccc(N(C)c2nc(Cl)nc3cnn(C)c23)cc1,-4.95% (active)
4,O=C(Nc1ccc(Nc2cc(Nc3ccccc3)ncn2)cc1)Nc1cc(C(F)(F)F)ccc1F,106%
5,Cc1ccc(C(=O)O)o1,101%
6,COc1ccc(/C=c2\nc3n(-c4ccccc4)c4nc5c6c(sc5c(=N)n4n-3c2=O)CCCC6)cc1,101%
7,COc1cc(Nc2cc(O)c3c(=O)cc(-c4ccccc4)oc3c2)cc(OC)c1,-35.7% (active)
8,COc1nc(OC)nc(-c2cc(C(=O)c3ccc(Br)cc3)n3cc(C)cc(C)c23)n1,99%
9,Cc1ccc2c(c1)c(Sc1ccc(C(=O)NO)cc1)c1n2CN(C)CC1,21.4%
10,N#CCCOc1ccccc1,88.7%
11,COC(=O)c1ccc2[nH]c(O)c(C(=Nc3ccc(N(C)C(=O)CN4CCN(C)CC4)cc3)c3ccc(OC)cc3)c2c1,-13.8% (active)
12,O=C1/C(=C/c2ccc(-c3cccc(C(F)(F)F)c3)o2)SC(=S)N1CCc1ccc(O)cc1,35.7%
13,CC(C)(C)OC(=O)N1C/C(=C\c2ccccc2)C(=O)/C(=C/c2ccccc2)C1,99.6%
14,C=C[C@H]1C[C@@H]2C[C@@H]3[C@H]4C/C=C\C(=O)NCCCC5NC(=O)C(=C(O)/C=C/[C@@H]4CC(=O)[C@H]3[C@@H]2[C@H]1C)C5=O (stereo not given in full),-76.5% (active)
15,Cn1cc(-c2csc(-c3cn(C)c4ncccc34)n2)c2cc(F)cnc21,86.4%
16,O=S(=O)(Nc1ccccn1)c1ccc(N=Nc2ccc(O)c3ncccc23)cc1,-30.6% (active)
17,Oc1c(CN2CCCC2)cc(COCc2ccccc2)c2cccnc12,10.6%
18,O=C1/C(=C/c2cccc(Br)c2)COc2ccc(O)c(O)c21,-15.3% (active)
19,CC1(C)C2CC=C(/C=N/NC(=O)C3CCC(=O)N3)C1C2 (stereo not given),101%
20,O=C1c2c(c3c4cccc(F)c4[nH]c3c3ccc4ccccc4c23)C(=O)N1O,31%

row,SMILES,growth
1,COC(=O)/C=C1\SC(=Nc2cccc(OC)c2)N(CCc2c[nH]c3ccccc23)C1=O,22.2%
2,O=C(CCc1nnc2sc(-c3ccc(Cl)cc3Cl)nn12)c1nc2ncccc2[nH]1,3.13% (active)
3,Cc1cc(C)nc(SC2=C(Nc3cccc(Cl)c3C)C(=O)N(Cc3ccccc3)C2=O)n1,10.4% [30 µM]
4,COc1ccc(/C(C)=C(\c2ccc(Cl)cc2)c2ccc(OCCCN(C)C)cc2)cc1F,66.2%
5,O=C1c2ccccc2C2N1CCC1CCc3ccccc3N12 (stereo not given),104%
6,O=C(N/N=C/c1c[nH]c2ccccc12)c1cc(-c2ccccc2)on1,73.4%
7,CC1=C([Se]CC(OC(=O)CC[Se]c2ccccc2)C(=O)NC(C)(C)C)C(=O)c2ccccc2C1=O (stereo not given),-43.2% (active)
8,COC(=O)[C@H](CSC)N(C)C(=O)[C@@H]1CSSC[C@@H](NC(=O)c2nc3ccccc3cc2O)C(=O)NCC(=O)N1C,0.567% (active)
9,O=S(=O)(Nc1cccc(Cl)c1)c1ccc(-c2cnc(C3CC3)o2)cc1,2.04% (active)
10,COc1ccc(OC)c(Nc2nnc(-c3ccc(O)c(OC)c3)o2)c1,87.3%
11,Cc1cc(Nc2nc(C(=O)Nc3ccccc3)nc3ccccc23)n[nH]1,63.5%
12,Cc1cc(=O)oc2c1ccc1oc(C(=O)c3ccccc3)c(C)c12,75.2%
13,O=C(O)c1ccc(-n2cc(/C=N/Nc3ccc(Cl)cc3Cl)c(-c3ccccc3)n2)cc1,-81.8% (active)
14,CCN(CC)CCN1C(=O)c2c(c(C)c3c(oc4ccc(O)cc43)c2C)C1=O,-6.29% (active)
15,COc1ccc(N2CCN(CC(=O)N3CCN(c4nnc(-c5ccc(Cl)cc5)c(-c5ccc(Cl)cc5)n4)CC3)CC2)cc1,-19.9% (active)
16,O=C(Oc1ccc2c(c1)sc1nc(-c3ccccc3)[nH]c(=O)c12)C(F)(F)F,2.56% (active)
17,CCOC(=O)c1c2c(n3ccccc13)C(=O)c1ncccc1C2=O,-28.8% (active)
18,CC1(C)CCC[C@]23C(=O)O[C@](O)(C(=O)C4=C[C@@](C)(/C=C/CCCc5ccc6ccc7cccc8ccc5c6c78)CC[C@@]42O)[C@@H]13,-18.3% (active)
19,O=S(=O)(NCCCNc1nccc(-n2ccc3cccnc32)n1)c1ccc(Br)cc1,110%
20,COc1ccc(-c2nn(-c3ccccc3)cc2/C=C/C(=O)OCc2cn(-c3ccc(F)c(Cl)c3)nn2)cc1,83.3%
